Results as given in PubChem BioAssay (NCI).
This is part of a sample that, as a whole, favours compounds with a hit. Of some 83,000 tested, about 20% had one in any assay.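 In brief: 96-well plates, 48 h treatment, single concentration, percent growth endpoint.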 Unmarked numbers belong to inactive results. Calls of active or inactive are those of the source. How the source made its calls: active means growth percent below 10; inactive means the rest.

Experiments:
Assay in all cases: NCI-60 one-dose screen, 48 h (100 = growth as untreated, 0 = no growth, -100 = all killed)
Conditions in all cases: 10 µM unless noted
HCT-15 colon = test system: HCT-15 colon
HT29 colon = test system: HT29 colon
SNB-75 CNS = test system: SNB-75 CNS
SNB-19 CNS = test system: SNB-19 CNS
U251 CNS = test system: U251 CNS
PC-3 prostate = test system: PC-3 prostate
SK-MEL-5 melanoma = test system: SK-MEL-5 melanoma
UACC-62 melanoma = test system: UACC-62 melanoma
SK-MEL-28 melanoma = test system: SK-MEL-28 melanoma
SK-MEL-2 melanoma = test system: SK-MEL-2 melanoma
SN12C renal = test system: SN12C renal
UO-31 renal = test system: UO-31 renal
TK-10 renal = test system: TK-10 renal
ACHN renal = test system: ACHN renal
A498 renal = test system: A498 renal
CCRF-CEM leukemia = test system: CCRF-CEM leukemia
MOLT-4 leukemia = test system: MOLT-4 leukemia
CAKI-1 renal = test system: CAKI-1 renal
LOX IMVI melanoma = test system: LOX IMVI melanoma
EKVX NSCLC = test system: EKVX NSCLC

SMILES	growth (HCT-15 colon)	growth (HT29 colon)	growth (SNB-75 CNS)	growth (SNB-19 CNS) [%]	growth (U251 CNS)	growth (PC-3 prostate) [%]	growth (SK-MEL-5 melanoma)	growth (UACC-62 melanoma) [%]	growth (SK-MEL-28 melanoma) [%]	growth (SK-MEL-2 melanoma)	growth (SN12C renal)	growth (UO-31 renal) [%]	growth (TK-10 renal) [%]	growth (ACHN renal) [%]	growth (A498 renal)	growth (CCRF-CEM leukemia)	growth (MOLT-4 leukemia)	growth (CAKI-1 renal) [%]	growth (LOX IMVI melanoma)	growth (EKVX NSCLC) [%]
Nc1c(C(=O)Nc2ccccc2)sc2nc3c(cc12)CN(Cc1ccccc1)CC3	73.3%	78.8%	-46.2% (active)	76.1	75%	67.3	85.6%	70.6	60.3	103%	70.3%	49.8	53.9	38.1	26.5%	98.6%	92.3%			
Clc1ccc2c(c1)NC1(CCSc3ccccc31)n1nccc1-2 (configuration not stated)	98.5%	90.9%	95.5%	102	88.6%	81	99.4%	94.7	98.4	98.7%	104%	83.5	96.7	100		95.7%	90.9%	96.3		
COc1cccc(C2CC(=O)Nc3c2c(C)nn3-c2nc3ccccc3[nH]2)c1OC (configuration not stated)	59.4%	86.6%	74.8%	87.1	63.6%	62.8	60.1%	51.3	79.5	72.7%	75.5%	73.1		56.5	-5.31% (active)	8.46% (active)	-31% (active)	80.6	54.2%	
O=c1[nH]c2ccccc2cc1-c1nnc(Cc2ccccc2)o1	49%	57.9%	69.3%	86	72.4%	65.5	56.8%	47.9	101	78.4%	74%	40	112	65.9	106%	19%	57.1%			
COc1ccc(NC(=S)/N=c2\oc3c(OC)cccc3cc2-c2cc3ccccc3[nH]2)cc1	84.1%	82.8%	-12.2% (active)	57.8	75.7%	58.4	72.1%	76.4	69.9	90.2%	84.7%	95.2	96	44.8	87.9%		99.1%	28.3		79.6
C=CCN=C1NC(=O)/C(=C/c2cc(C(C)(C)C)c(O)c(C(C)(C)C)c2)S1	42.1%	26.9%	88.8%	83.6	77%	62.4	49.3%	63.8	73.3	40.1%	91%	67	79.4	87		69.4%	47.4%	47.8		
O=C(O)c1cccc([N+](=O)[O-])c1/C=C/c1ccccc1	102%	100%	86.9%	101	97.4%	124	103%	107	105	106%	98.7%	92.9		110	89.1%	103%	97.7%	93.4	96%	
COc1ccc(-c2cn[nH]c2-c2cc(OC)c3c(c2)OCO3)cc1	18.6%	5.01% (active)	-12.9% (active)	41.7	9.27% (active)	11.1	32%	15.8	39.4	-9.32% (active)	34%	27.8		39.5	-18.8% (active)	2.12% (active)	3.98% (active)	24.9	22.8%	
c1cncc(CNc2ccccc2-c2nnc(Nc3ccc4c(c3)OCCO4)o2)c1	19%	2.31% (active)	33.1%	38.1	30.8%	36.5	-9.92% (active)	39.8	68.9	15.8%	37.7%	47.1	63.1	40.4	11.3%	14%	22.1%	34.3		49.8
CC[C@]1(O)C[C@@H]2CN(Cc3c([nH]c4ccccc34)[C@@](C(=O)OC)(c3cc4c(cc3OC)N(C)[C@H]3[C@@](O)(C(=O)OC)[C@H](OC(C)=O)[C@]5(CC)[C@@H]6C[C@@H]6CN6CC[C@]43[C@@H]65)C2)C1	60.7%	-2.26% (active)	10.1%	51.7	6.95% (active)	14	2.99% (active)	34	64.4	9.71% (active)	34.1%	68.5	55.7	47.8	-8.06% (active)	1.15% (active)	1.8% (active)	50.6		
NC(N)=NC(N)=Nc1ccccc1-c1ccccc1	108%	112%	97.4%	111	106%	103	107%	108	109	109%	105%	99.3	108	106	113%	113%	98.6%	89.8		111
O=C(CNc1c(Cl)cccc1Cl)Nc1ccc(-c2nc3ccccc3s2)cc1	2.42% (active)	69.8%	59.2%	73.9	27.7%	85.9	21.2%	35.1	104	84.8%	48%	73.7	106	42.3		2.24% (active)	5.63% (active)	28.8		
CC(C)[C@H](CO)Nc1nc(Nc2ccc(C(=O)NCCNS(=O)(=O)c3cccc4c(N(C)C)cccc34)c(Cl)c2)c2ncn(C(C)C)c2n1	51.9%	9.2% (active)	10.6%	24.6	1.44% (active)	17	12.1%	22.2	15.7	-16.1% (active)	12.1%	77.2		43.4	-9.15% (active)	-1.68% (active)	-12.1% (active)	48.6	-3.44% (active)	
Cc1nc(Nc2cccnc2)sc1C(=O)/C=C/c1ccc(F)cc1	20.4%	8.45% (active)	2.4% (active)	18.9	12.9%	27.6	67.6%	46.3	87.6	92.4%	5.77% (active)	29.9	54	38.7		1.27% (active)	81.7%	46.2		
COc1cc(Cn2c(SCCC(=O)Nc3ccc(F)cc3)nc3ccccc3c2=O)cc(OC)c1OC	79%	86.9%	80.3%	80.4	95.2%	75.8	85%	76.4	99.8	81.3%	82.9%	53.7	101	81.9	63.3%	86.8%	49%	74		
COc1cc(-c2nc(-c3nc4ccccc4[nH]3)cc3c2[nH]c2ccccc23)cc(OC)c1OC	42.3%	49.7%	79.3%	66.9	48%	14.1	29%	28.5	44.2	23.9%	40.4%	24.3		51.4	44.8%	16.8%	44.3%	20	38.7%	
O=C(CN1CCN(c2cc3c(cc2F)c(=O)c(C(=O)O)cn3C2CC2)CC1)Nc1ccc(C(=O)/C=C/c2ccc(Cl)cc2)cc1	111%	106%	84.8%	92.9	99%	91.7	96.8%	93.1	96.5	113%	94.2%	94.6	111	107	102%	99.5%	110%	102		
